The record followed here is PubChem BioAssay AID1508600 (Functional Genomics Laboratory (NCATS/FGL), 2020).

Out of some 53,000 sequences screened, about 3,700 (7%) were called active. This is one part of a sample in which actives are shown more often than they occur. Values without a mark were called inactive.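 The calls were made as follows: active = gene knockdowns whose robust z-score for IL-1 alpha signal is at least 2 or at most -2, so actives lie on both sides; inactive = the rest.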

The test is described as follows: Components of the Cytosolic LPS Sensing Pathway: Gene Identification via Genome-wide siRNA Screen.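 Also: robust z of the log signal after scaling to non-targeting control siRNA wells of the plate.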 The settings on record: RAW264.7 macrophages, IL-1a HTRF, actives lie on both sides, screened at 100 nM (by protocol), cells primed 5 h with Pam3CSK4 first. In a few lines:
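RAW264.7 mouse macrophages reverse-transfected with single siRNAs (100 nM final) for 48h, primed with Pam3CSK4 for 5 hours, then transfected with LipidA for 24 hour. Supernatant IL-1a read by HTRF; values normalized to negative-control median, log-transformed robust z-scores.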
As for GGUAAAGCAAGAGAGUAUUTT against Hccs, the z-score is -0.629.

Consider GUUGUCCUCUUUGUCAUCATT against Olfr502, for which the z-score was -3.63 (active).

For GGAGAACAACAAAGACAAGTT against Hoxb8, the z-score is 2.69 (active). In the case of CCCACUUUGAGGAAAGCUATT against Itprip it was -2.46 (active); in that of CGUGGUUGAACUUUGUCCGTT against C1qtnf12, -0.569. For GGUAUACCAAGAAGCUAAGTT against Kctd14, the z-score is -0.855. In the case of GCCAGAUCUUUAUAUCCCGTT against Gdi2 it was -0.094. Take CCCGCAACAAUAAACCUGATT against Yif1b: the z-score was -1.36. In the case of GCCUCUUCGAACUCACUAUTT against St6galnac3 it was -0.807; in that of “GGAAUGUUUCUUUAUCACATT against Slc35e4”, -0.837; in that of GGCAUCUAUACCAGUAAUATT against Mllt6, -0.562.

Regarding GCACAAAAUUCACUGUUAGTT against Olfr112, the z-score is 0.965. Regarding “GGCACUCAAUGGUGAGCAATT against Sipa1”, the z-score is 2.03 (active). Then GGAAGAUCAGCCAUACUAGTT against Klrb1f, with 2.12 (active). In the case of GGUGGAGAAGCUCAUUGCUTT against Zap70 it was 0.444. In the case of GGAAUCUAGCUGAGAAAAUTT against Lepr it was -0.62; in that of GGUCUCACAGCAGUACUCATT against Clk4, -1.46; in that of GGCUUAACAGAGAAACACCTT against Lrrc49, 0.563.

Regarding GGUAGAUGAUGAAAAACAATT against Erich3, the z-score was -2.02 (active).

With GGGCCCAGGCUAAAAUAAATT against Cfap100, the z-score is 0.367.

Regarding GCGUUUCACGUACCUUCCUTT against Nfatc1, the z-score is 1.22. Then CCCAGUAAUAUGAAAAGAGTT against Gucy2f, with -0.408; and GCACAUAGCAUCCACUCCATT against Gm4793, with -2.56 (active).

As to GGUUAUUCAAAAAUGCAACTT against Rcor1, the z-score was -0.559. In the case of GGACCAUUAAACUAAAUGGTT against Tpte, the z-score was -0.592. Take GGAUAAAAUUGAGUCUAUGTT against Was: the z-score is 1.81. Then GCCCUAGUGUCUGAAAAAATT against Sfrp5, with 0.864; and GGUAAUAUUUCGUGCUUUATT against Lamb1, with 2.1 (active); and GCUCACAACAUGAGAGUCATT against Atp6v0e, with -0.539. Take GCCACUUCCGGUCAACUAUTT against Cog1: the z-score was 0.801. In the case of GGCCUCAGUUGGACUUGAATT against Scn10a it was -0.352. For the sequence CCCAGAUUACCGUAAGCGATT against Jup, the z-score is 0.264. Take GGUGGAACAACUGUUUCAATT against Dyrk3: the z-score is 0.541. Take GGAGACUGUGGAUUUAAUUTT against Sult1a1: the z-score is 2.07 (active). In the case of UCACAACUGUCUGUUCUCATT against Klk1b3 it was -1.19. For CGCUGCUUUUCCUAGCAGATT against Orai1, the z-score is 0.194. In the case of GGAACUGUGUGACUACUUUTT against Necab2 it was 0.18; in that of GGGAGACAAUCGUUUUAGCTT against Tgfbi, 0.698.

As for “GCUGCACCAUGAAUGAGUCTT against Il4”, the z-score is 0.819. In the case of CCGAAUUUCUCCUAUUGGGTT against Olfr106-ps it was -0.241; in that of GGACCAGAAACCGUGAUAATT against Immp2l, 3.96 (active). Then GGGUCACUUGGAUUGUGGATT against Tmx2, with -0.0195. In the case of GCCCAUAUCGGAGAAGAUUTT against Cap2 it was -1.97. CGGGAUAGCUGUCCUGUUATT against Mrps14: the z-score is 0.127. With GGUAUUUUGACAGAGUCGATT against Add1, the z-score is -1.24. As for GCAUUGUGAAUAUUCAGAUTT against Cers4, the z-score is 0.623. GCCAGGAUAUGGAUAUGCATT against 1520401A03Rik: the z-score was -2.06 (active). In the case of GGCUGCUUUACUGAAGUAATT against C2cd6, the z-score was 1.29. Then GCUCAGUGGACAUGCUCUATT against Hpse, with -0.502; and CCAAGGACUCUCAUCUGUUTT against Zfp474, with -0.712; and CCUACGAGGAUACUUACAATT against Kif18b, with 2.81 (active). With GGCUGUGCAAGCAAAACCUTT against Mad1l1, the z-score is -1.43. Then CCACACACUGAUCAACGUGTT against Unc93b1, with 0.336; and CCUCCGGAGUAUAAACAAUTT against Nr1i3, with 0.21; and GGUCUUGGAGUUGCUAAUUTT against Med4, with 2.63 (active). Then CGAUUGCUCUUAACCCUUGTT against Zfp597, with -0.233; and GGCCCAAACCUUAAAGUCCTT against Smyd4, with -0.194.

Take GGCUCGAUUACUGAGUACATT against Bnip2: the z-score was 0.884. In the case of GGAGGUAGGAAUAUGACUUTT against Klrb1c it was 0.0825; in that of GGUCUUCUUCGUGUUCAUCTT against Olfr281, -0.0815. For the sequence GCAUCCCUUCCGAGAAACATT against Bag6, the z-score is 0.916. Turning to GGCGCAAGUUUGAUUUUGATT against Gigyf1, the z-score was 1.23. In the case of GGUGUCAUUCAACUUGCAUTT against Rnase10 it was -2.55 (active).

Turning to GCUAUGACAGUUAUGCUACTT against Cirbp, the z-score was 0.874. Consider GCAACACCUUAUGUUUCAUTT against Cab39, for which the z-score was 1.68. As for CCUUCUCUGCCUCGAUGAUTT against Cox14, the z-score is -1.23. On to CGUUUUCAGAGAUGUGCGCTT against Cmtm5, for which the z-score was -1. Then CUGUUACCUAUCCCUCAUCTT against Sstr3, with -0.663; and GCAGAUGAUACCUGGGCAATT against Mtmr14, with 2.68 (active); and GCCAUACGAUCUGCAUUUCTT against Zbtb38, with -1.85. Then GGACUGUGGCACAGAGAAATT against Hgfac, with -0.116; and GGAACAUGUCUCCUGAUCUTT against Add3, with -1.07; and “GGCUGUCUUGUCCAAAUGUTT against Olfr1357”, with -2.9 (active). Then GGCCUAUGCGAAAAUCUGUTT against Camk2b, with -1.14; and GCCUCUCAUUAGCAGUCAATT against Fbxl15, with -1.92.

For the sequence GGAAGAAAGAGUGUAUCAATT against Idi2, the z-score was 0.487.

Turning to GGACAACACAUUUGUGCUCTT against Sh2b2, the z-score is 0.209.

“GGGAUACUUUCUUCGAGGATT against Soga3”: the z-score was -2.36 (active). In the case of GCAUUAGGAAUUCAAUUAGTT against Adamts1 it was 0.813; in that of GGACUAAUCCCAUUUUCUUTT against Zfp422, -0.292. In the case of GGGCAUCAGCAUUUGGUCATT against Med1 it was 0.698. In the case of CCUGUGAAUUCAUCGUUCATT against Vps26c it was 2.34 (active). Turning to CCAGUCUUAUCUGUAGAAGTT against Obox1, the z-score is -1.69. In the case of GGGAGCAAAUUAGAGAAAUTT against Gsk3b it was 0.884.

For GCCAGUGGUAGCGAUAUGATT against Zscan4c, the z-score is -0.263.

For the sequence GGAAUCAGUGACCUUUUUCTT against Arf2, the z-score was -2.05 (active). Then GUCCCACACUGAUAAGAUUTT against Lcorl, with -0.602; and CGAUGCUGACUGAGAUCAUTT against Rad23a, with 1.39; and GCCUGAUCUACUGUGGUCCTT against Olfr1347, with -0.167. In the case of GGUGAAGGUGCCUUCCAAATT against Il27ra it was 2.91 (active); in that of GGAGCAGGUAAACAUGUCUTT against Fpr-rs7, -0.218. In the case of CGUUGUCAAAAGGACCCAUTT against Pvr it was -0.766; in that of GGAUCUGGCGGUUACUAAGTT against Gm867, 0.776; in that of GGAAUGGACCUCAAAAUUGTT against Vmp1, 0.532.

Take GGACAGAGGACAAGCAGAATT against Ghrl: the z-score is -0.532. Then GGGCUGACUUCCUAUGACCTT against Adra2c, with 2.14 (active); and GCCUGUUUGGUAUUCUUCCTT against Olfr832, with -1.19; and GCCUCAAUGGCACUCAAAUTT against Mdc1, with -0.217. Then GUGCAGGUCCUAAUCUGAATT against Asb1, with 2.15 (active); and CCUUCUUGAAAACUCCAAGTT against Lum, with -0.862; and GGAAAACUACUGGAACUGGTT against Irgm1, with 0.415. In the case of GGAUAUGCAGUGGAACUAUTT against Heph it was -2.13 (active). For the sequence GGCCAUUGAGCUCAACCCUTT against Sgta, the z-score was -1.88. In the case of GGAGAUUAUUAACUUCACCTT against Hcn3, the z-score is -0.895. In the case of GCUUCGACAUUGUUAGUUATT against Ammecr1 it was 0.322; in that of CCGACUAAUGCUAAAUCCATT against Pcgf1, 0.897. CCUAGGUCAUAUUUCUCCATT against Bgn: the z-score is 0.224. Consider GGAGAAAGCUCAGCAUACATT against Usp3, for which the z-score was -0.484.
